In all, about 68,000 compounds went through this assay and about 2,700 (4%) showed an effect of 50% or more. This excerpt belongs to a sample that is enriched for strong results.
These molecules were tested on Plasmodium berghei (assay: Screen against P. berghei liver stage (PbLuc), transformed with Luciferase, at 2uM). Conditions: tested at 2 uM.
Assay type: functional, HepG2

SMILES	INHIBITION
O=C(Cc1cccs1)NCC1(O)CCc2ccccc2C1 (stereo not drawn)	24.6%
CCc1ccc(CN2CCC3(CCCN(C(=O)N(C)C)C3)C2)o1 (stereo not drawn)	1.08%
Cc1noc(C)c1-c1cc(C2CCNCC2)ccn1	-18.04%
FC(F)(F)c1ccc2nc([C@H]3CCN(C4CCCCC4)C3)[nH]c2c1	-5.77%
Cc1cc(C(=O)N(C)CC(F)(F)C(F)(F)F)ccc1-n1cncn1	49.78%
Cc1nn(C)c(N(C)C)c1CNCc1cccc(Cn2cccn2)c1	50.32%
N#CCCN(C(=O)CN1CCCC1c1ccsc1)c1ccccc1F (stereo not drawn)	73.05%
CC(C)CC(NC(=O)CSc1ccc(F)c(Cl)c1)C(=O)O (stereo not drawn)	14.54%
CC(C)c1nnc2n1CC(CNC/C=C/c1ccccc1)CC2 (stereo not drawn)	4.8%
Cc1ccc(N2CCC(c3cc(Cc4ccccc4)n[nH]3)CC2)nn1	-45.89%
NC(=O)CCn1cc(CNCc2csc(N)n2)c2ccccc21	72.49%
Cc1ccc(-c2cc(CNC(=O)N3CCC(O)CC3)on2)cc1	-5.7%
CN(C)c1nccc(N(C)Cc2nc3ccccc3n2C)n1	13.51%
COc1ccc(F)c(F)c1CN1CCC2(CC1)[C@H](O)C[C@@H]2OCCN	57.75%
CCCS(=O)(=O)c1ncc(CN2CCC(CO)CC2)n1CC1CCCO1 (stereo not drawn)	27.44%
CC(C)c1cc2c(s1)NC(c1ccccc1)NC2=O (stereo not drawn)	51.76%
CCNC(=O)C1CCN(Cc2csc(-c3ccc(C)o3)n2)CC1	50.12%
O=C(c1ccccc1-c1ccccc1)N1C[C@@H]2CNC[C@]2(C(=O)O)C1	19.13%
CC1CCN(S(=O)(=O)N2CCCC(c3cccc(C(=O)O)c3)C2)CC1 (stereo not drawn)	-18.41%
CC(C)CN(CC(O)c1ccc(F)cc1)C(=O)c1cc[nH]n1 (stereo not drawn)	10.91%
COC(=O)c1cccn1C1CCN(C(=O)c2c(C)noc2C)CC1	39.92%
COc1ccc(CN2CCN(Cc3nccn3C)C(C)C2)cc1F (stereo not drawn)	-13.34%
Cc1cnc(N2CCC3(CC2)CN(c2ccsc2)C(=O)CO3)nc1	-38.48%
O=C(NCC1CCCN1CCc1ccccc1)NCC1(O)CCC1 (stereo not drawn)	57.34%
CCC(CNC(=O)c1nc(=O)[nH][nH]1)Oc1cccc(F)c1 (stereo not drawn)	6.92%
O=C1[C@@H]2CCN(Cc3ccncc3)C[C@@H]2OCCN1c1ccccc1	2.71%
OCCNc1cc(-c2ccccc2)ncn1	-7.01%

SMILES	INHIBITION
CC(NC(=O)c1ccc(Cl)cc1)c1nnc(SCC(=O)O)n1C (stereo not drawn)	4.37%
CC(c1ccon1)N(C)S(=O)(=O)NCc1ccccc1 (stereo not drawn)	-6.7%
CC(C)Nc1ncnc2c1CCN(C(=O)[C@H]1CCCO1)CC2	35.89%
CCCN1CCC2(C1)c1ccccc1S(=O)(=O)N2Cc1ccccc1 (stereo not drawn)	9.87%
CNC(=O)C1CCN(Cc2nc(-c3ccc(SC)cc3)oc2C)C1 (stereo not drawn)	13.94%
CCN(Cc1ccc(C#N)cc1F)C(=O)C(C)(C)C	0.53%
CN(C)CCNC(=O)c1cc(-c2cnc(N(C)C)nc2)cn1CC1CC1	8.88%
O=C(c1ccc(F)c(Br)c1)N1CCCN2CCCC2C1 (stereo not drawn)	-4.48%
Cc1cc(-c2cnc(N3CCC(C(N)=O)CC3)nc2C(C)C)on1	-12.93%
CC(=O)N1CCC(CCNC(C)c2cc(F)cc(F)c2)CC1 (stereo not drawn)	14.63%
CC(C)Cc1noc(CNc2cccc(-c3nnnn3C)c2)n1	-45.29%
CCn1cc(S(=O)(=O)NCC(OC)c2ccccc2)cn1 (stereo not drawn)	58.12%
O=C(c1ccc2cc[nH]c2c1)N1CCC(Nc2cccnn2)CC1	-16.42%
COc1ccc(NC(=O)N2CCCC2c2ccco2)cc1OC (stereo not drawn)	-28.88%
CC1CN(c2ncnc3sccc23)CCN1c1nccs1 (stereo not drawn)	38.01%
CCN(CCO)C(=O)C1CCC(=O)N(Cc2cccc(OC)c2)C1 (stereo not drawn)	53.61%
Cc1cc(NC(=O)c2ccc(F)cc2F)n(C)n1	-20.8%
O=C(O)[C@@H]1CN(Cc2c[nH]c(CC3CCCC3)n2)C[C@H]1c1ccccn1	50.86%
Cc1cc(N(C)C)nc(C2COCCN2Cc2csc(C)n2)n1 (stereo not drawn)	-27.45%
CCn1cc(CNCCNc2ncc(Cl)cc2Cl)cn1	-30.98%
CS(=O)(=O)N1CCC2(CCN(C(=O)c3cccs3)CC2)CC1	11.79%
O=C(CCNC(=O)c1ccc(Cl)cc1)NCc1nc(C2CC2)no1	60.34%
CC(C)(C)CN1CCC(c2nnc(Cn3ccnc3)n2C2CC2)CC1	-13.72%
CCc1nccn1C1CCCN(C(=O)c2ccn(-c3ccccc3)n2)C1 (stereo not drawn)	6.54%
Cc1ccc(C(=O)NCCN2CCOCC2)c(=O)[nH]1	-84.65%
CCCN1CCN(C(=O)c2ccn(COc3ccc(F)cc3)n2)CC1	-15.49%

— ChEMBL document CHEMBL4513216, “Probing the Open Global Health Chemical Diversity Library for Multistage-Active Starting Points for Next-Generation Antimalarials” (ACS Infect Dis, 2020)
